High-throughput results as filed in PubChem BioAssay.
Hits are enriched below; roughly 7.4% of the tested compounds scored in any of these assays.
Rab9 promoter act = activates the Rab9 promoter; Huh7 Rab9 promoter-luciferase reporter, luminescence, 24 h; Potency, µM (series often up to 9.22 µM), for inactives: at the highest dose activation, negative = inhibition, usual class: activators; 320,000 tested, 2.8% active; AID 485297; note: % of control where 0% means no effect; nearly all actives have a fitted effect of over 60% in size
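Luminescence read-out: Huh7 cells stably expressing Rab9-luciferase, treated 24 h with compound at 37 °C, then lysed with luciferase reagent for 10 min at ambient before reading.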
ELG1 genotoxic = induces genotoxicity in HEK293T cells with luciferase-tagged ELG1 | HEK293T ELG1-luciferase reporter, luminescence, 16 h | Potency, µM (doses to about 46 µM), for the others: at the highest dose activity change, positive = activation, hits mostly activators | 330,000 tested, 1.3% active | AID 504466; note: % of control where 0% means no effect; nearly all actives have a fitted effect of over 60% in size
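Luminescence read-out: rising ELG1-luciferase signal, reflecting elevated ELG1 protein under genetic stress, flags genotoxic compounds. Cells were treated for 16 hr at 37 °C before ONE-Glo detection.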
SMN2 splice up = increases expression of the SMN2 splice variant. HEK293 SMN2-luciferase splicing reporter, luminescence, 30-36 h. Potency, µM (top dose mostly 46.1 µM), without a hit: at the top dose activity change, positive = activation, usual class: activators. 210,000 tested, 2.8% active. AID 1458; note: % of control where 0% means no effect; nearly all actives have a fitted effect of over 55% in size
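HEK293 cells carry an SMN2 minigene-luciferase reporter in which exon 7 inclusion puts luciferase in frame. Cells were seeded at 2000 cells/well, attached for 10-12 hours, then exposed to compounds for 30-36 hours at 37C before ONE-Glo luminescence.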
p53 reactivator = restores transcriptional activity of mutant p53. 320,000 tested, 0.063% active. Potency, µM (series often up to 92.2 µM), for the others: at the top dose activity change, positive = activation, hits mostly activators. H1299 p53-A138V BP100-luciferase reporter, luminescence, 24 h; note: % of control where 0% means no effect; nearly all actives have a fitted effect of over 45% in size
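H1299 (p53-null), stable ts p53-A138V + BP100-Luc; 1000 cells/well, Opti-MEM/10% FBS; cpd 4 pt, 1:5; 24 h, 37 deg C, 5% CO2; detection reagent 10 min RT; luminescence.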
FLuc modulator = firefly luciferase modulation, counter-screen for miR-21 project; AID 588342; P08659; Potency, µM (highest dose often 57.5 µM), for inactives: at the highest dose activity change, negative = inhibition, hits mostly inhibitors; 360,000 tested, 6.9% active; purified FLuc, Km substrates, luminescence inhibition;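 note: plate controls were vehicle for no effect and reference inhibitor for full effect; nearly all actives have a fitted effect of over 55% in size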
Target sequence (P08659 whole entry, looked up): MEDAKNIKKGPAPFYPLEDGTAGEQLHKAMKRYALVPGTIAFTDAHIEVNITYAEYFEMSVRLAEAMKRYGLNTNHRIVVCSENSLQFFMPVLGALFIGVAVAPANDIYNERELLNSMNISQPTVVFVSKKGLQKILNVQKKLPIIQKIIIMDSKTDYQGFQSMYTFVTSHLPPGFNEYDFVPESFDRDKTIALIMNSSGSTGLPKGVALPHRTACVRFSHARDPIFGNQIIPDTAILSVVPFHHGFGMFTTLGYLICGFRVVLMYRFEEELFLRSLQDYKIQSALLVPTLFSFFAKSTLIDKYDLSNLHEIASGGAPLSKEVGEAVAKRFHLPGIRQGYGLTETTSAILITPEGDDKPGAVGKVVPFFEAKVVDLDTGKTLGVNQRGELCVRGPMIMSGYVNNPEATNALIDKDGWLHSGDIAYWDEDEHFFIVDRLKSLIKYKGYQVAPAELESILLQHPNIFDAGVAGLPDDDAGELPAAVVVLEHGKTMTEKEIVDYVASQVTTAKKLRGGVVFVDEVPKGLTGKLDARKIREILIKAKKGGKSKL
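Biochemical qHTS of compounds, final roughly 60 µM downward over six points, against 10 nM purified firefly luciferase using Km concentrations of substrates (10 uM D-luciferin, 10 uM ATP) in Tris acetate pH 7.5 buffer; luminescence output.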
NPC1 promoter act = NPC1 promoter activation; Huh7 NPC1 promoter luciferase reporter, 24 h; Potency, µM (titrated, usually from 9.22 µM), for inactives: at the highest dose activation, hits mostly activators; 320,000 tested, 2.4% active; AID 485313; note: % of control where 0% means no effect; nearly all actives have a fitted effect of over 60% in size
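Cells: Huh7 expressing luciferase under the NPC1 promoter, 1500/well. Seeded 2 h, compound added, incubated 24 h at 37 °C. Luciferase reagent, 10 min ambient, then luminescence.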
An asterisk follows results filed as active; ? = inconclusive; · = no result shown; [ ] = another dose, or the depositor's remark. Calls come from the whole dose curve; as a rule, active = well fitted curve in the direction sought with a large enough effect; inconclusive = small, poorly fitted or top-dose-only effect, or another doubt; inactive = no such curve, though single readings can be large; an effect the other way counts as inactive or inconclusive. Potency is the fitted concentration of half-maximal effect.

SMILES | Rab9 promoter act | ELG1 genotoxic | SMN2 splice up | p53 reactivator | FLuc modulator | NPC1 promoter act
COc1ccccc1N=C1NC(=O)/C(=C/c2ccc(N(C)C)cc2)S1 | 4.1% | ? | · | -2.6% | 1.07µM* | -10.7%
CCSc1nnc2c(n1)OC(c1ccc(C)cc1)N(C(C)=O)c1ccccc1-2 (stereo not given) | · | · | -2.5% | · | -1.9% | ·
Cc1cccc(-n2ncc3c(NCCOCCO)ncnc32)c1 | · | · | · | · | 19µM* | ·
Cc1ccccc1-c1nc2sc(C)c(C)c2c(=O)o1 | -1.0% | 3.5% | · | · | 7.57µM* | -2.4%
COc1ccc(NC(=O)CN(c2ccc(C)cc2)S(=O)(=O)c2cccc3nonc23)cc1OC | · | · | 17.1% | · | 3.0% | ·
O=C(COc1ccccc1Cl)Nc1cccnc1 | ? | ? | · | 6.4% | 19µM* | ?
COc1cc(C(=O)N(C)CC(=O)Nc2cccc(F)c2)ccc1OCc1ccccc1 | -0.1% | -5.0% | · | 3.5% | 4.6% | -0.7%
O=C(NC(=S)Nc1ccc(Cl)cn1)C12CC3CC(CC(C3)C1)C2 | ? | 7.3% | 17.4% | 15.3% | 10.7µM* | ?
O=C(COc1ccc(Cl)cc1Cl)NC(=O)N1CCCCC1 | ? | 2.91µM* | 2.24µM* | ? | 3.38µM* | 25.2%
COc1ccc(OC(=O)c2cccc([N+](=O)[O-])c2)c(C(=O)/C=C/c2cccs2)c1 | -0.3% | ? | -11.5% | 11.9% | -7.5% | 10.8%
Cc1nnc(NC(=O)CSc2ccc(-c3ccc(Cl)cc3)nn2)s1 | 0.0% | ? | 12.5% | 1.2% | ? | 16.6%
COc1cc(NC(=O)COc2cc(O)c3c(c2)OC(C)(C)CC3=O)cc(OC)c1OC | -40.7% | -13.9% | · | · | ? | -31.3%
O=C(/C=C/c1ccccc1)c1ccc(O)cc1O | · | · | -116.9% | · | · | ·
C=C1/C(=C\C=C2/CCC[C@]3(C)C([C@H](C)CCCC(C)(C)O)CC[C@@H]23)C[C@@H](O)C[C@@H]1O (stereo not given in full) | · | · | -7.9% | · | · | ·
CCCOc1ccc(/C=N/Nc2cc(N3CCOCC3)ncn2)c(O)c1 | -44.5% | 17.7% | · | 8.8% | -4.8% | -39.5%
O=C(CCN1C(=O)C2CC=CCC2C1=O)Nc1nccs1 (stereo not given) | 0.1% | 0.2% | · | · | 1.7% | -1.1%
O=C(Nc1ccccc1)Nc1ccc2ccccc2c1 | 3.55µM* | 14.1% | · | 9.7% | ? | 2.51µM*
CCC(=O)N1CCc2cc(Br)cc(S(=O)(=O)N3CCCC(C(=O)N(C)c4ccc(Br)cc4)C3)c21 (stereo not given) | · | · | -16.4% | · | -12.4% | ·
O=C(N/N=C/c1ccc(OC(F)F)cc1)c1ccc(CSc2nc3ccccc3[nH]2)cc1 | 3.7% | 0.4% | -5.8%[1.84 µM] | -0.7% | 16.9µM* | -6.1%
CCOc1ccc(-c2cnc(NCc3cccc4ccccc34)n2CCOC)cc1 | -7.8% | -2.5% | · | -68.8% | 0.8% | 1.5%
COc1ccccc1OCC(=O)Nc1cc(NC(=O)COc2ccccc2OC)cc(C(=O)O)c1 | 4.2% | 10.9% | · | -14.3% | -12.9% | 1.1%
COc1ccccc1N(C)S(=O)(=O)c1ccc(C(=O)N(C)Cc2ccc(Cl)s2)cc1 | -6.5% | -5.2% | · | -5.9% | 2.6% | 0.4%
O=C(OCC(=O)N1CCCC1)c1ccccc1OCc1ccccc1 | 9.8% | ? | 12.6µM* | 7.2% | 16.9µM* | 0.0%
O=C(CSc1nnc2ccccn12)Nc1cccc(-c2nc3ccccc3s2)c1 | ? | ? | 14.1µM* | ? | -19.5% | 3.55µM*
CCOc1ccc(NC(=O)c2ccc3nccnc3c2)cc1 | ? | ? | -26.4% | 15.7% | 16.9µM* | 21.0%
SMILES | Rab9 promoter act | ELG1 genotoxic | SMN2 splice up | p53 reactivator | FLuc modulator | NPC1 promoter act
COc1cc(/C=N/NC(=S)N/N=C/c2cc(OC)c(OC)c(OC)c2)cc(OC)c1OC | 20.0% | ? | 4.47µM* | 18.6% | 0.213µM* | 25.1%
COc1ccc(C2SCCN2C(=S)Nc2ccc(Cl)cc2)cc1 (stereo not given) | 2.7% | -0.1% | -9.8% | ? | -13.4% | 3.0%
COC(=O)C(Cc1c[nH]c2ccccc12)NC(=O)CNC(C)=O (stereo not given) | -1.4% | -8.0% | -16.6% | -3.3% | 16.4% | -6.0%
O=C(CC1CCCCC1)Nc1ccc(-c2ccc3nncn3n2)cc1 | 2.0% | 6.9% | -13.7% | -2.6% | -0.6% | -2.1%
Nc1ccccc1SCc1csc(-c2ccc(Cl)cc2)n1 | ? | 9.5% | -1.5%[9.22 µM] | 15.1% | 13.5µM* | ?
CCOC(=O)C1CCN(C(=O)c2ccc(-n3ccc4ccccc43)s2)CC1 | · | · | · | · | -15.4% | ·
O=[N+]([O-])c1ccccc1N/N=C/c1ccc2c(c1)OCO2 | 0.316µM* | 2.91µM* | 2.82µM* | 12.1% | 0.477µM* | 0.501µM*
COc1ccc(C)cc1NC(=O)C1CCN(C(=O)C2CC(=O)N(c3ccc(C)cc3)C2)CC1 (stereo not given) | -2.1% | 0.4% | · | -11.2% | 2.2% | -0.2%
CCOC(=O)Nc1cccc(C(=O)O)c1 | ? | 7.1% | 12.6µM* | ? | -18.8% | ?
CC(C)Cc1csc(NC(=O)c2ccc(Cl)cc2)c1C(=O)O | 0.2% | 0.4% | 20µM* | ? | ? | 11.3%
Cc1csc(NC(=O)c2sc3nc(-c4cccs4)ccc3c2N)n1 | -36.6% | ? | -5.1% | -8.9% | 3.79µM* | -30.9%
CCOC(=O)c1c(S(=O)(=O)NCC(=O)Nc2cccc(CC)c2)c(C)n(C)c1C | · | · | · | · | 2.6% | ·
COc1ccc(C(=O)Nc2c(C(=O)c3ccccc3)oc3ccccc23)cc1 | · | · | 13.9% | · | -0.7% | ·
COc1ccccc1C1C(C(=O)c2cc3ccccc3o2)=C(O)C(=O)N1CCN1CCOCC1 (stereo not given) | 16.3% | -1.2% | 3.8% | 1.9% | 13.5µM* | -2.4%
COC(=O)CCCc1nc2ccccc2s1 | 0.6% | 5.8% | -7.0% | 4.4% | ? | -0.9%
COc1ccc(-n2ncc3c(NCCCN4CCOCC4)ncnc32)cc1 | ? | 9.2µM* | -2.3% | ? | 10.7µM* | ?
O=C(OCC(=O)c1cccs1)c1cccc(C(=O)OCC(=O)c2cccs2)n1 | 8.5% | -1.0% | 2.4% | -1.3% | 12µM* | -2.0%
O=C(NCC(c1cccnc1)N1CCc2ccccc2C1)C(=O)Nc1ccccc1 (stereo not given) | · | · | · | · | -12.9% | ·
COC(=O)c1ccccc1NC(=O)CSc1nc2ccccc2nc1Cc1ccccc1OC | · | · | · | · | -2.3% | ·
O=C(O)c1cc(-c2ccco2)nc2cc3ccccc3cc12 | 22.3% | 10.0% | · | 9.8% | 8.49µM* | 15.8%
O=C(O)c1cccc(CSc2ncccn2)c1 | 1.0% | 8.5% | · | -0.5% | -14.9% | 3.7%
COc1cc(OC)cc(-c2nnc(SCC(=O)Nc3cccc(C(=O)O)c3)s2)c1 | 15.4% | -2.8% | 8.0% | 2.9% | 15.1µM* | 3.8%
COCC(=O)N1CCC2(CCCN(Cc3nccs3)C2)CC1 | · | · | 0.6% | · | · | ·
Cc1ccc(-n2nnc3c(=O)n(CC(=O)N4CCCC4)cnc32)cc1 | -0.2% | -1.0% | 6.0% | -0.6% | -3.2% | 2.0%
c1ccc(-c2nc3ccccc3s2)nc1 | 1.41µM* | ? | 15.8µM* | ? | 3.79µM* | 1.41µM*
COc1cc(OC)c(OC)cc1/C=C1\SC(N2CCCCC2)=NC1=O | -2.5% | 9.1% | · | 0.4% | 3.79µM* | -1.8%
Cc1ccc(CC(=O)Nc2nc3ccccc3s2)cc1 | ? | 3.1% | 5.8% | 13.4% | 19µM* | ?
